# Source: PubChem BioAssay (NCATS)
# Records with an inconclusive call do not appear. Where a call stands in place of a potency, no number is given. The source made the active and inactive calls. Unless noted, calls come from the whole dose curve; as a rule, active = well fitted curve in the direction sought with a large enough effect; inconclusive = small, poorly fitted or top-dose-only effect, or another doubt; inactive = no such curve, though single readings can be large; an effect the other way counts as inactive or inconclusive.
# Tests used:
# [1] = qHTS of pediatric cancer cell lines to identify multiple opportunities for drug repurposing: Primary screen for TC32 cells (AID 1347089); settings: TC32 Ewing sarcoma viability, CellTiter-Glo luminescence, 48 h; series mostly up to 45.8 µM; note: nearly all actives have a fitted effect of over 60% in size; note: potency is the fitted concentration of half-maximal effect
# Procedure, shortened: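 TC32 cells, 500-1,000/well in growth medium, compound-treated 48 h at 37 °C; viability from CellTiter-Glo luminescence. Primary screen: MIPE 11-point (0.78 nM–46 µM final), NPC 8-point (0.59 nM–46 µM final); confirmatory at 11-point dilutions.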
# [2] = qHTS of pediatric cancer cell lines to identify multiple opportunities for drug repurposing: Primary screen for DAOY cells (AID 1347090); settings: DAOY medulloblastoma viability, CellTiter-Glo luminescence, 48 h; series mostly up to 46 µM; note: potency is the fitted concentration of half-maximal effect; nearly all actives have a fitted effect of over 55% in size
# Procedure, shortened: (§1)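 Eight- or eleven-point concentration series, 48 h treatment at 37 degrees C in growth media; readout CellTiter-Glo luminescence. Potency and efficacy were taken from the concentration-response curves.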
# [3] = qHTS of pediatric cancer cell lines to identify multiple opportunities for drug repurposing: Primary screen for SJ-GBM2 cells (AID 1347091); settings: SJ-GBM2 viability, CellTiter-Glo luminescence, 48 h; series mostly up to 46 µM; note: potency is the fitted concentration of half-maximal effect
# Procedure, shortened: as §1
# [4] = qHTS of pediatric cancer cell lines to identify multiple opportunities for drug repurposing: Primary screen for A673 cells (AID 1347092); settings: A673 Ewing sarcoma viability, CellTiter-Glo ATP luminescence, 48 h; series mostly up to 46 µM; note: nearly all actives have a fitted effect of over 45% in size; note: potency is the fitted concentration of half-maximal effect
# Procedure, shortened: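 A673 cells (500-1,000 cells/well) were treated 48 hours at 37 degrees C with compounds at 11-point (0.78 nM to 46 µM) or 8-point (0.59 nM to 46 µM) dilutions. Viability read by CellTiter-Glo luminescence; concentration-response curves fitted.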
# [5] = target: Parathyroid hormone/parathyroid hormone-related peptide receptor (Homo sapiens) (UniProt Q03431); test: qHTS for PTHR1 Agonists: Optimization Screen against the NCGC LOPAC library (AID 1347079); settings: HEK293 GP2 PTHR1 GloSensor cAMP luminescence, 1 h; series mostly up to 57.1 µM;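 note: GloSensor cAMP luminescence in HEK-293 GP2 cells expressing human PTHR1 with IBMX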
# Chain of Parathyroid hormone/parathyroid hormone-related peptide receptor (Homo sapiens) (Q03431 whole entry, looked up): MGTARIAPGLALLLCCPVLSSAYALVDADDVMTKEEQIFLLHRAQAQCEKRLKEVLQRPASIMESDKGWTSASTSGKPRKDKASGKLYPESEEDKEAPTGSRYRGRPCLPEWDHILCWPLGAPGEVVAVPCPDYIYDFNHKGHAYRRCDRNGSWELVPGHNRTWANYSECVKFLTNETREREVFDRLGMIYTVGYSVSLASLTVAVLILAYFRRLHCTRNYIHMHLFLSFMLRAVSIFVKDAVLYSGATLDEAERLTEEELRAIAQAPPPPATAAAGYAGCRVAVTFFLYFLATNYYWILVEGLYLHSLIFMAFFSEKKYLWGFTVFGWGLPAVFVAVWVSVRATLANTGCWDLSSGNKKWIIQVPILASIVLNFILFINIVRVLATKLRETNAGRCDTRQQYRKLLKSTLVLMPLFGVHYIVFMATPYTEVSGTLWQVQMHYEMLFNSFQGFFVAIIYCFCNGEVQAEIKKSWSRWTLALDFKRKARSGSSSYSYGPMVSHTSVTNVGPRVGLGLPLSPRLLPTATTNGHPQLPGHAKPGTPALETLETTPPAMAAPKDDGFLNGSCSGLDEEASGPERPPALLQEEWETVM
# Procedure, shortened: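 HEK-293 GP2 cells, PTHR1 + GloSensor cAMP; 3000 cells/well, o/n. Luciferin + IBMX 0.5mM each (stock), 1 hr 37C. Cpd titration, 1 hr 37C. Lum after 15 min RT. Ctrl M-PTH(1-15) top 10uM.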
# [6] = NS1 protein of Zika virus - qHTS assay to identify small molecule inhibitors in human HEK 293 cells (AID 1347053); settings: HEK293 ZIKV MR766 infection, NS1 TR-FRET, 24 h; series mostly up to 46.1 µM; note: nearly all actives have a fitted effect of over 55% in size
# Procedure, shortened: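 TR-FRET signal from two anti-ZIKV NS1 antibodies quantified NS1 in HEK 293 cells 24 h after MR766 infection at MOI = 0.5; compounds were added 1 h before virus. Uninfected cells and infected cells defined the NS1 normalization range.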
# [7] = qHTS of pediatric cancer cell lines to identify multiple opportunities for drug repurposing: Primary screen for BT-37 cells (AID 1347094); settings: BT-37 viability, CellTiter-Glo luminescence, 48 h; series mostly up to 57.3 µM; note: potency is the fitted concentration of half-maximal effect
# Procedure, shortened: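 CRCs from 8- or 11-point titrations (lowest final 0.59 nM NPC, 0.78 nM MIPE). Cell viability: CellTiter-Glo after 48 h incubation, 15 min room-temperature development, luminescence imaging.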
# [8] = qHTS of pediatric cancer cell lines to identify multiple opportunities for drug repurposing: Primary screen for SK-N-MC cells (AID 1347093); settings: SK-N-MC viability, CellTiter-Glo luminescence, 48 h; series mostly up to 46 µM; note: potency is the fitted concentration of half-maximal effect
# Procedure, shortened: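 Metabolically active cells were quantified by ATP-dependent luminescence (CellTiter-Glo, 15 min at room temperature) following 48 h treatment. Cells had been plated at 500-1,000 per well and settled for 5 h beforehand.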
# [9] = target: T1, Tyrosine-protein phosphatase non-receptor type substrate 1 (Homo sapiens) + Leukocyte surface antigen CD47 (Homo sapiens) (UniProt P78324+Q08722); test: CD47-SIRPalpha protein protein interaction - LANCE assay qHTS validation (AID 1347057; active = well fitted curve in the direction sought with a large enough effect in the signal ratio, with a control signal flat, not every such curve was filed as active; the % refers to the signal ratio); settings: Recombinant CD47-His / biotin-SIRPalpha, TR-FRET ratio; series mostly up to 38.3 µM
# T1 sequence (P78324 whole entry, looked up, the tested form may be a part): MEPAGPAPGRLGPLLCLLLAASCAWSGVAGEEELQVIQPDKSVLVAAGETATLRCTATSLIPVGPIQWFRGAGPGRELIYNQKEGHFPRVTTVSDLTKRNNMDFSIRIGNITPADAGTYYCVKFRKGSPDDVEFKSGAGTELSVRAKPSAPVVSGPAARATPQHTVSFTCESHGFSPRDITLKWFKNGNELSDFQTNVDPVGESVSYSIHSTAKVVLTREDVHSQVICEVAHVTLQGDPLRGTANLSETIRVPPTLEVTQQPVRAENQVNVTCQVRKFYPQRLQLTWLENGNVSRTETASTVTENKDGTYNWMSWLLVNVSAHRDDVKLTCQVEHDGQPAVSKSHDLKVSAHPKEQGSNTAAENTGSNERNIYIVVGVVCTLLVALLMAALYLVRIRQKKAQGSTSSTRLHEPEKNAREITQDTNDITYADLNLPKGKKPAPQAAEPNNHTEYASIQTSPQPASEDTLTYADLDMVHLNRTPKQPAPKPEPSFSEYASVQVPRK
# T1 sequence (Q08722 whole entry, looked up, the tested form may be a part): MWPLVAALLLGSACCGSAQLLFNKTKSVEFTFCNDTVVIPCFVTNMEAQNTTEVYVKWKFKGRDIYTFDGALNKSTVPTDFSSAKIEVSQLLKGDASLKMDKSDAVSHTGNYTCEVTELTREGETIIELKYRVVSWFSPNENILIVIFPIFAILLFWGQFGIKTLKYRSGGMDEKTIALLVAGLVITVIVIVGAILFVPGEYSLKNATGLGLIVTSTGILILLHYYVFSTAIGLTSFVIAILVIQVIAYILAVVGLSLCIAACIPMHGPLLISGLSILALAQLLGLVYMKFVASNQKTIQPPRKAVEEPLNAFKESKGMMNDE
# Procedure, shortened: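 Inhibition of soluble CD47/SIRPalpha ectodomain association by titrated compounds, measured as 665/615 nm time-resolved FRET ratio after sequential 30 min room-temperature incubations.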
# [10] = target: T1, Tyrosine-protein phosphatase non-receptor type substrate 1 (Homo sapiens) + Leukocyte surface antigen CD47 (Homo sapiens); test: CD47-SIRPalpha protein protein interaction - HTRF assay qHTS validation (AID 1347058; active = well fitted curve in the direction sought with a large enough effect in the signal ratio, not every such curve was filed as active; the % refers to the signal ratio); settings: TR-FRET HTRF CD47-His / biotin-SIRPalpha binding, ratio 665/615; series mostly up to 38.3 µM
# Procedure, shortened: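 Soluble extracellular domains (6His-CD47, Avi-tag-biotinylated SIRPalpha) in PBS pH 7.4 with 0.05% IGEPAL CA-630. Compounds were preincubated 30 min at RT with CD47 and anti-His-Eu, then SIRPalpha and SAV-XL665 were added. TR-FRET 665/615 ratio.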
# [11] = target: T1, Tyrosine-protein phosphatase non-receptor type substrate 1 (Homo sapiens) + Leukocyte surface antigen CD47 (Homo sapiens); test: CD47-SIRPalpha protein protein interaction - Alpha assay qHTS validation (AID 1347059); settings: AlphaScreen CD47-His/biotin-SIRPalpha binding, LOPAC; series mostly up to 38.3 µM;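 note: bead proximity luminescence from CD47 binding SIRPalpha after compound preincubation with SIRPalpha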
# Procedure, shortened: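 In PBS (pH 7.4) with 0.05% IGEPAL CA-630, compound is preincubated with biotin-Avi-SIRPalpha ectodomain before His-CD47 ectodomain and affinity beads are added. Light-protected room-temperature incubations; AlphaScreen readout.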
smiles,measurement,setting,value
Oc1c(Br)cc(Br)c2cccnc12,Potency,[1],inactive
same,Potency,[2],16800 nM (active)
same,Potency,[3],11900 nM (active)
same,Potency,[4],3350 nM (active)
CCCCCC(O)c1cccc(OCc2ccc3ccccc3n2)c1 (centres undefined),Potency,[5],inactive
Nc1ccc(C(=O)O)c(O)c1,Potency,[6],inactive
same,Potency,[1],inactive
same,Potency,[3],inactive
same,Potency,[4],inactive
same,Potency,[7],inactive
CCCSc1ccc2nc(NC(=O)OC)[nH]c2c1,Potency,[6],inactive
same,Potency,[1],938 nM (active)
same,Potency,[3],422 nM (active)
same,Potency,[4],841 nM (active)
same,Potency,[8],841 nM (active)
same,Potency,[7],2460 nM (active)
Clc1ccccc1-c1nc(-c2ccncc2)no1,Potency,[6],inactive
same,Potency,[1],inactive
same,Potency,[3],inactive
same,Potency,[4],inactive
same,Potency,[8],inactive
same,Potency,[7],inactive
NS(=O)(=O)C#Cc1ccccc1,Potency,[9],inactive
same,outcome,[10],inactive
same,Potency,[5],inactive
COc1ccc(/C=C2\COc3ccc(C)cc3C2=O)cc1O,Potency,[9],inactive
Nc1ccn([C@H]2O[C@H](CO)[C@@H](O)C2(F)F)c(=O)n1,Potency,[9],inactive
same,outcome,[10],inactive
same,Potency,[11],inactive
N=C(N)N,Potency,[6],inactive
same,Potency,[1],inactive
same,Potency,[3],inactive
same,Potency,[4],inactive
same,Potency,[7],inactive
CNC(=O)c1c(I)c(NC(=O)CCCCC(=O)Nc2c(I)c(C(=O)O)c(I)c(C(=O)NC)c2I)c(I)c(C(=O)O)c1I,Potency,[6],inactive
same,Potency,[1],inactive
same,Potency,[3],inactive
same,Potency,[4],inactive
same,Potency,[7],inactive
COC(=O)Nc1nc2ccc(C(=O)C3CC3)cc2[nH]1,Potency,[6],inactive
same,Potency,[1],1330 nM (active)
same,Potency,[3],841 nM (active)
same,Potency,[4],1060 nM (active)
same,Potency,[7],2190 nM (active)
COc1cccc2c1C(=O)c1c(O)c3c(c(O)c1C2=O)C[C@@](O)(C(=O)CO)C[C@@H]3O[C@H]1C[C@H](N)[C@H](O[C@@H]2CCCCO2)[C@H](C)O1,Potency,[1],470 nM (active)
same,Potency,[3],1330 nM (active)
same,Potency,[4],1060 nM (active)
same,Potency,[8],211 nM (active)
same,Potency,[7],246 nM (active)
